Experimental data from PubChem BioAssay (NCATS).
Results filed as inconclusive are left out. Active and inactive are the calls of the source. Calls follow the shape of the dose curve; as a rule, active = well fitted curve in the direction sought with a large enough effect; inconclusive = small, poorly fitted or top-dose-only effect, or another doubt; inactive = no such curve, though single readings can be large; an effect the other way counts as inactive or inconclusive.

Assays:
MKL-2 = assay: qHTS assay to identify novel small-molecules to repurpose for Merkel cell carcinoma treatment (AID 1296009); conditions: MCC and control cell lines, CellTiter-Glo viability, 72 h; series mostly up to 46 µM; also: nearly all actives have a fitted effect of over 60% in size
Method in brief: (§1)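 Luminescence from CellTiter-Glo, read 10 min after addition at room temperature, reported viability following a 72 hr, 37 degree celsius treatment with NPC or MIPE compounds in titration; values normalized to plate controls.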

UISO = assay: as above; conditions: MCC and control cell lines, CellTiter-Glo viability, 72 h; series mostly up to 46 µM
Method in brief: as §1

WaGa = assay: as above; conditions: MCC and control cell lines, CellTiter-Glo viability, 72 h; series mostly up to 46 µM
Method in brief: as §1

C33A = assay: Primary qHTS to identify gynecologic anti-cancer compounds using libraries of approved drugs and bioactive compounds (AID 1345084); conditions: Gynecologic cancer cell panel viability, ATPlite luminescence, 48 h; series mostly up to 57.5 µM; also: nearly all actives have a fitted effect of over 55% in size
Method in brief: (§2)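 ATP-based viability (ATPlite), 1,000 cells/well, 16 h pre-incubation, 48 h compound at 37 C, 5% CO2, 15 min RT before read.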

CAOV3 = assay: as above; conditions: Gynecologic cancer cell panel viability, ATPlite luminescence, 48 h; series mostly up to 57.5 µM
Method in brief: as §2

CASKI = assay: as above; conditions: Gynecologic cancer cell panel viability, ATPlite luminescence, 48 h; series mostly up to 57.5 µM
Method in brief: as §2

Es-2 = assay: as above; conditions: Gynecologic cancer cell panel viability, ATPlite luminescence, 48 h; series mostly up to 57.5 µM
Method in brief: as §2

HeLa = assay: as above; conditions: Gynecologic cancer cell panel viability, ATPlite luminescence, 48 h; series mostly up to 57.5 µM
Method in brief: as §2

Hek293T = assay: as above; conditions: Gynecologic cancer cell panel viability, ATPlite luminescence, 48 h, control line for the selectivity index; series mostly up to 57.5 µM
Method in brief: as §2

JEG-3 = assay: as above; conditions: Gynecologic cancer cell panel viability, ATPlite luminescence, 48 h; series mostly up to 57.5 µM
Method in brief: as §2

OV90 = assay: as above; conditions: Gynecologic cancer cell panel viability, ATPlite luminescence, 48 h; series mostly up to 57.5 µM
Method in brief: as §2

PA-1 = assay: as above; conditions: Gynecologic cancer cell panel viability, ATPlite luminescence, 48 h; series mostly up to 57.5 µM
Method in brief: as §2

Tov-21-G = assay: as above; conditions: Gynecologic cancer cell panel viability, ATPlite luminescence, 48 h; series mostly up to 57.5 µM
Method in brief: as §2

Tov112D = assay: as above; conditions: Gynecologic cancer cell panel viability, ATPlite luminescence, 48 h; series mostly up to 57.5 µM
Method in brief: as §2

[1] = Drug repurposing screens with cells derived from glioblastoma tumor samples (AID 1345199); conditions: GBM patient neurospheres viability, ATP luminescence, 48 h; also: nearly all actives have a fitted effect of over 40% in size; also: potency is read from the fitted curve at half-maximal effect
Method in brief: (§3)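 Primary testing used CD133+ neurospheres from four GBM patients, seven concentrations, 48 h exposure and ATP-based viability; confirmation added three slower-growing patient lines.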

astro = assay: as above; conditions: viability, ATP luminescence, 48 h; series mostly up to 45.9 µM
Method in brief: as §3

SKOV3 = assay: Primary qHTS to identify gynecologic anti-cancer compounds using libraries of approved drugs and bioactive compounds (AID 1345084); conditions: Gynecologic cancer cell panel viability, ATPlite luminescence, 48 h; series mostly up to 57.5 µM; also: nearly all actives have a fitted effect of over 55% in size
Method in brief: as §2

[2] = at 108 µM (top of the series), tumour line B
% is scaled to controls: 0 for no effect and ±100 for the full control effect.

COc1cc(CC(C)N)cc2c1OCO2 (stereo not drawn)
inactive: Potency (MKL-2) | Potency (UISO) | Potency (WaGa) | Potency (C33A) | Potency (CAOV3) | Potency (CASKI) | Potency (Es-2) | Potency (HeLa) | Potency (Hek293T) | Potency (JEG-3) | Potency (OV90) | Potency (PA-1) | Potency (Tov-21-G) | Potency (Tov112D) | activity, negative = cell killing [1, 2] -12.8% | Potency (astro)
active: Potency ([1]; tumour line A) 35.5 µM

CCCCC1C(=O)NC(=O)N(C2CCCCC2)C1=O (stereo not drawn)
inactive: Potency (MKL-2) | Potency (UISO) | Potency (WaGa) | Potency (C33A) | Potency (CASKI) | Potency (Es-2) | Potency (HeLa) | Potency (Hek293T) | Potency (JEG-3) | Potency (OV90) | Potency (PA-1) | Potency (SKOV3) | Potency (Tov-21-G) | Potency (Tov112D) | activity, negative = cell killing ([1]; at 45.9 µM (top of the series), tumour line B) 0.883% | activity, negative = cell killing ([1]; at 45.9 µM (top of the series), tumour line D) 0.724% | activity, negative = cell killing ([1]; at 46 µM (top of the series), tumour line A) -28.6% | Potency (astro)

CC(Cc1ccc2c(c1)OCO2)NO (stereo not drawn)
inactive: Potency (MKL-2) | Potency (UISO) | Potency (WaGa) | Potency (C33A) | Potency (CAOV3) | Potency (CASKI) | Potency (Es-2) | Potency (HeLa) | Potency (Hek293T) | Potency (JEG-3) | Potency (OV90) | Potency (PA-1) | Potency (SKOV3) | Potency (Tov-21-G) | Potency (Tov112D) | activity, negative = cell killing [1, 2] -8.99% | activity, negative = cell killing ([1]; at 108 µM (top of the series), tumour line D) -8.83% | Potency (astro)
